We go through 19 sequences from the OligoGym collection.
Note: reference of the scale not given here.

The target in the first assay is JOSD1. Description: pooled miR-30 sensor sort-seq; sequence = guide strand. As to conditions: shRNA.
As for TTGGAGTCGAGGTTGTAGTAGG, the sensor-assay potency score (higher = more potent) is -0.655.
For the sequence TTTTAGAAACTTCCTGAGCTCG, the sensor-assay potency score (higher = more potent) is -0.609.
Still for that read-out and setting: then TAGAAACTTCCTGAGCTCGCTC, with 0.337; and TTTAGAAACTTCCTGAGCTCGC, with 0.218.
Still for that read-out and setting: with TACCTCTTCTGGTACCACCAGC the figure was -0.788.
On the same count and under the same terms, then ATCTCTTGCAGCGTATCCCGGG, with -0.409.
Regarding TCGAACACAGATCCAGTGCTGC, the sensor-assay potency score (higher = more potent) is -0.708.

Another assay concerns the target KAAG1. Described as above. As to conditions: shRNA.
In turn, TTTCAGGAGGCGATCCCGCGCC returned a sensor-assay potency score (higher = more potent) of -0.845.
Still for that read-out and setting: then AAGAGCGTGCTTGTGTACCGCA, with -0.0933; and TGCTTGTGTACCGCAACGGGGA, with -1.14; and TCAGTTTCTCGTTCGTTTCAGG, with -0.203.
Same read-out and setting: then ATTCGTCAGTTTCTCGTTCGTT, with -0.19; and TCAGCCCGTCGTGAAGAGCGTG, with -1.18; and TTCGTCAGTTTCTCGTTCGTTT, with -0.143.
Sequence TGGATTCGTCAGTTTCTCGTTC came in with a sensor-assay potency score (higher = more potent) of -0.583.
Still for that read-out and setting: then TCTCGTTCGTTTCAGGAGGCGA, with -0.839; and TTTCTCGTTCGTTTCAGGAGGC, with 0.381.
Same read-out and setting: with TCGTTTCAGGAGGCGATCCCGC the figure was -1.24; with TTCTCGTTCGTTTCAGGAGGCG, -0.584.
